Values without a mark were called inactive. Activity calls are given as the source filed them.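 How the source made its calls: active means inhibition of the reporter signal at or above 50%; inactive means inhibition below 50%.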

40 compounds from PubChem BioAssay can be followed below.

A short description of the experiment: TLR3 IRF3 reporter activation blockers – cell-based, poly I:C stimulus, luciferase, 10K MLSCN set, primary screen (AID 602277). The settings on record: HEK293-TLR3 RL24 IRF3 luciferase reporter, at 10 µM, hits give high values. A general note: A reporter such as luciferase makes a cellular process visible.
One may read the inhibition as the drop in the measured response relative to a control, in per cent. For the compound `CCOC(=O)c1c(C)oc2ccc(O)c(CN3CCCCC3)c12`, the inhibition is 31.7%.

`ON=C1/C(=N\O)CC2(C/C1=N/O)OCCO2`: the inhibition is 4.87%.

Take `CC1CCCCN1CCNC(=O)c1ccc2c(=O)n(CCc3ccccc3)c(=O)[nH]c2c1` (stereo not given): the inhibition is -7.7%.

Take `COc1nc(OC)nc(N2CCC(NC(=O)C(Cc3ccc(C(C)C)cc3)NC(C)=O)CC2)n1` (stereo not given): the inhibition is 11.8%.

Consider `O=C(CN1C(=O)c2cccc3cccc1c23)N1CCN(c2ccccc2)CC1`, for which the inhibition is 2.78%.

Regarding `CCCc1cc(-c2n[nH]c(C)c2-c2ccc(C(=O)OCC)o2)c(O)cc1O`, the inhibition was 17.9%.

In the case of `Cc1ccc(-c2cc(C(=O)NCc3ccc4c(c3)OCO4)no2)cc1`, the inhibition is -26.2%.

Regarding `CCn1c(SCC(=O)Nc2ccc(C(C)=O)cc2)nc2ccccc21`, the inhibition was -19.9%.

For `CCCCNC(=O)CN(C1CCCCC1)S(C)(=O)=O`, the inhibition is 14.9%.

In the case of `C[C@H](NC(=O)OC(C)(C)C)C(=O)NCC1CCC(C(=O)O)CC1` (stereo not given in full), the inhibition is 21.3%.

As for `c1ccc(-c2cc(-c3nc(-c4ccccn4)no3)c3ccccc3n2)cc1`, the inhibition was -37.7%.

With `Cc1cccc(N2CCN(C(=O)Cn3ccc4ccccc4c3=O)CC2)c1C`, the inhibition was -30.8%.

`Nc1sccc1C(=O)c1ccccc1`: the inhibition is -9.56%.

With `COc1ccc(C2=NOC(C(=O)NCc3ccc(F)cc3)C2)cc1OC` (stereo not given), the inhibition is 82.8% (active).

Turning to `c1ccc(-c2cn3c4c(sc3n2)CCCC4)cc1`, the inhibition is 71.3% (active).

Take `COc1ccc(-n2c(COc3ccccc3)nnc2SCc2ccc(C#N)cc2)cc1`: the inhibition was 19.5%.

For `Cc1ccc(Cn2c(C(=O)NCCCN3CCOCC3)cc3sccc32)cc1`, the inhibition was 31.6%.

Turning to `Cc1ccc(NC(=O)CS(=O)CC(=O)NCC2CCCO2)cc1` (stereo not given), the inhibition is -6.01%.

Regarding `CCN(CC)C(=O)CSc1nc2ccccc2c(=O)n1CCC(=O)NCc1ccc(F)cc1`, the inhibition is -7.71%.

For the compound `COc1ccccc1N1CCN(c2nc3ccccc3nc2C(C#N)C(=O)OC(C)C)CC1` (stereo not given), the inhibition is -6.25%.

For the compound `COc1ccc2cc(C#N)c(NC(C)C)nc2c1`, the inhibition is 23%.

On to `Cc1nc2ccc(NC(=O)N3CCC(c4ccccc4)C3)cc2nc1C` (stereo not given), for which the inhibition was -40.6%.

For the compound `COc1cc(=O)[nH]c(SCc2c(F)c(F)c(F)c(F)c2F)n1`, the inhibition was 22.3%.

With `CC(=O)Nc1ccc(S(=O)(=O)N(CC(=O)O)Cc2ccccc2)cc1`, the inhibition is 14.2%.

For the compound `CCOC(=O)c1nnn(-c2nonc2N)c1CN1CCc2ccccc2C1`, the inhibition is 24.5%.

In the case of `CCOC(=O)N1CCC(NC(=O)c2ccc3c(c2)N(C)CCS3)CC1`, the inhibition was 21.9%.

In the case of `CCOC(=O)c1c(NCc2ccc3c(c2)OCO3)c2ccccc2[nH]c1=O`, the inhibition was -13.3%.

Consider `O=S1(=O)Nc2c(ccc3cccnc23)-c2ccccc21`, for which the inhibition is -17.5%.

In the case of `COc1ccc(CCN2C(=O)C3C4C=CC(C4)C3C2=O)cc1OC` (stereo not given), the inhibition is 12.7%.

Turning to `CC(=O)NCCn1ccc2ccccc21`, the inhibition is 20.7%.

Regarding `C=CCn1c(=O)[nH]c2cc(C(=O)N3CCN(c4ccc(C(C)=O)cc4)CC3)ccc2c1=O`, the inhibition was -9.26%.

As for `O=C(CSc1nc2ccccc2c(=O)n1CCC(=O)N1CCCCC1)NCc1ccccc1`, the inhibition was 24.1%.

In the case of `COC(=O)C(F)(F)Sc1c(C)[nH]c2ccccc12`, the inhibition is 27%.

`COCCN(C(=O)Cn1nnc2ccccc21)C(C(=O)NC1CCCC1)c1cc(OC)ccc1OC` (stereo not given): the inhibition is 8.36%.

With `COC(=O)C(C)C1Sc2ccccc2NC1=O` (stereo not given), the inhibition is -8.12%.

For the compound `COc1ccc(CC(NC(C)=O)C(=O)NC2CCN(c3nc(C)cc(C)c3C#N)CC2)c(OC)c1` (stereo not given), the inhibition was -9.61%.

With `Cc1ccc(CS(=O)(=O)CCC(=O)NCC2CCCO2)cc1` (stereo not given), the inhibition was 8.68%.

Regarding `COc1ccccc1-c1nc(C#N)c(N2CCN(c3ccccc3)CC2)o1`, the inhibition was 12%.

With `COc1cccc(OCC(O)CN2CCN(CCO)CC2)c1` (stereo not given), the inhibition was 13.5%.

Turning to `Cc1ccc(C(=O)OCC(=O)c2ccc(Cl)s2)s1`, the inhibition was -58%.
